The text below walks through data of ChEMBL document CHEMBL4296182, “CO-ADD screening of NIH NCI Diversity Set V”.

Each structure is given as a SMILES string. For part of these data: Entries with a potency or affinity are not part of this list.

One experiment relates to Staphylococcus aureus. The experiment is described as follows: Antibacterial activity against Staphylococcus aureus MRSA ATCC 43300 (CO-ADD:GP_020); MIC in CAMBH media using NBS plates, by Resazurin F(560/590). Format: functional. Particulars: Concentration 20 uM, ASSAY_TEST Inhibition of Bacterial Growth, detection method Resazurin, Fluorescence (ex560/em590), MEDIA CAMHB, plate type 384well, CORNING #3640, time 18 hr. (In general: Resazurin is reduced to fluorescent resorufin, in cell work by metabolically active cells.)

A further experiment relates to Acinetobacter baumannii. Kind of experiment: Antibacterial activity against Acinetobacter baumannii ATCC 19606 (CO-ADD:GN_034); MIC in CAMBH media using NBS plates, by Resazurin F(560/590). Format: functional. Particulars: Concentration 20 uM, ASSAY_TEST Inhibition of Bacterial Growth, detection method Resazurin, Fluorescence (ex560/em590), MEDIA CAMHB, plate type 384well, CORNING #3640, time 18 hr.

The test system of the next experiment is Escherichia coli. The experiment is described as follows: Antibacterial activity against Escherichia coli ATCC 25922 (CO-ADD:GN_001); MIC in CAMBH media using NBS plates, by Resazurin F(560/590). The format is functional. The following applies: Concentration 20 uM, ASSAY_TEST Inhibition of Bacterial Growth, detection method Resazurin, Fluorescence (ex560/em590), MEDIA CAMHB, plate type 384well, CORNING #3640, time 18 hr.

In a further experiment the test system is Klebsiella pneumoniae. Particulars: Concentration 20 uM; ASSAY_TEST Inhibition of Bacterial Growth; detection method Absorption (OD600); MEDIA CAMHB; plate type 384well; NBS; CORNING #3640; time 18 hr.
A further experiment relates to Candida albicans. Particulars: 20 µM.
A further experiment deals with Cryptococcus neoformans. The following applies: Concentration 20 uM; ASSAY_TEST Inhibition of Fungal Growth; detection method Resazurin; Absorption (OD600-OD570); plate type 384well; NBS; CORNING #3640.

As for `CC12CCC(C(NC(=S)NN)C1=O)C2(C)C` (stereo unspecified), the Inhibition in the experiment on Staphylococcus aureus was 2.53%; with Acinetobacter baumannii it was -10.15%; in the experiment with Escherichia coli it was 7.86%; in the experiment on Klebsiella pneumoniae it was 9.19%; in the experiment with Candida albicans, 1.53%; in the experiment on Cryptococcus neoformans, -9.53%.

As for `CC(OC(=O)Nc1cccc(Cl)c1)C(=O)O` (stereo unspecified), the Inhibition is 8.5% in the experiment on Staphylococcus aureus; 9.43% in the experiment with Acinetobacter baumannii; 16.3% with Escherichia coli; 7.75% in the experiment with Klebsiella pneumoniae; -1.51% in the experiment with Candida albicans; -11.24% in the experiment with Cryptococcus neoformans.

In the case of `c1ccc(-n2nnnc2-c2cccc3ccccc23)cc1`, the Inhibition was 11.74% with Staphylococcus aureus; 8.55% with Acinetobacter baumannii; -5.59% in the experiment with Escherichia coli; 3.86% with Klebsiella pneumoniae; 8.07% in the experiment with Candida albicans; -9.54% with Cryptococcus neoformans.

For `CCCCCCC(C)OC(=O)c1ccccc1C(=O)O` (stereo unspecified), the Inhibition in the experiment on Staphylococcus aureus was 12.97%; in the experiment with Acinetobacter baumannii, -3.64%; with Escherichia coli it was -2.32%; with Klebsiella pneumoniae it was 24.05%; in the experiment on Candida albicans, 18.6%; in the experiment with Cryptococcus neoformans, -16.02%.

As to `Cc1cc(S)nc(S)n1`, the Inhibition in the experiment with Staphylococcus aureus was 19.64%; in the experiment with Acinetobacter baumannii, -5.84%; in the experiment on Escherichia coli, 8.34%; in the experiment with Klebsiella pneumoniae, 8.54%; in the experiment with Candida albicans, -0.64%; in the experiment with Cryptococcus neoformans, -0.35%.

As to `OCc1nc2nc(Cl)c(Cl)[nH]c-2n1`, the Inhibition in the experiment with Staphylococcus aureus is -3.73%; in the experiment with Acinetobacter baumannii, 14.74%; in the experiment on Escherichia coli, -8.33%; in the experiment on Klebsiella pneumoniae, 8.57%; with Candida albicans it was 1.75%; in the experiment with Cryptococcus neoformans, -8.15%.

Consider `Cc1ccc(NC(=O)Nc2c(Cl)cccc2Cl)cn1`, for which the Inhibition in the experiment on Staphylococcus aureus was 20.25%; in the experiment on Acinetobacter baumannii it was -2.44%; with Escherichia coli, -14.35%; with Klebsiella pneumoniae, 6.22%; in the experiment on Candida albicans it was 3.4%; with Cryptococcus neoformans, 18.5%.

As for `COc1cc2c(cc1OC)[N+]([O-])=C(c1ccccc1)C2=O`, the Inhibition in the experiment with Staphylococcus aureus was 11.49%; with Acinetobacter baumannii, -5.23%; with Escherichia coli, 9.41%; with Klebsiella pneumoniae it was -2.97%; with Candida albicans it was 13.8%; in the experiment with Cryptococcus neoformans, -4.84%.

With `OCC1(CO)CC2(C1)CC(CO)(CO)C2`, the Inhibition is 5.83% in the experiment on Staphylococcus aureus; -10.2% in the experiment on Acinetobacter baumannii; 9.77% in the experiment on Escherichia coli; 7.41% in the experiment on Klebsiella pneumoniae; -2% in the experiment on Candida albicans; 1.54% in the experiment on Cryptococcus neoformans.

Take `CCN1CCC(Nc2ccnc3cc(Cl)ccc23)CC1`: the Inhibition is 11.96% in the experiment on Staphylococcus aureus; -0.07% in the experiment on Acinetobacter baumannii; -4.98% with Escherichia coli; 16.53% in the experiment with Klebsiella pneumoniae; 2.51% in the experiment with Candida albicans; -6.53% in the experiment on Cryptococcus neoformans.

For `C=CCNC(S)=Nc1c(N)n(C)c(=O)n(C)c1=O`, the Inhibition in the experiment on Staphylococcus aureus was 11.89%; in the experiment with Acinetobacter baumannii, 5.83%; with Escherichia coli it was -15.58%; with Klebsiella pneumoniae it was 18.14%; in the experiment with Candida albicans, 8.36%; in the experiment with Cryptococcus neoformans, 18.71%.

For the compound `N=C(N)n1c(N)nc2ccccc2c1=O`, the Inhibition is -3.84% with Staphylococcus aureus; 11.96% with Acinetobacter baumannii; 12.39% in the experiment on Escherichia coli; 5.57% with Klebsiella pneumoniae; 0.23% with Candida albicans; -13.19% with Cryptococcus neoformans.

Take `Nc1ccc(C(=O)Nc2ccc(NC(=O)c3ccco3)c(O)c2)cc1`: the Inhibition with Staphylococcus aureus is 1%; in the experiment with Acinetobacter baumannii, 0.24%; in the experiment with Escherichia coli, 0.6%; in the experiment with Klebsiella pneumoniae, 17.4%; with Candida albicans, 3.85%; in the experiment with Cryptococcus neoformans, -8.99%.

On to `CN(CCC#N)c1ccc(/C=C(\C#N)c2cccc(C(F)(F)F)c2)cc1`, for which the Inhibition in the experiment with Staphylococcus aureus is -1.81%; in the experiment on Acinetobacter baumannii, 5.38%; in the experiment on Escherichia coli, -0.01%; with Klebsiella pneumoniae, 0.85%; with Candida albicans it was 3.04%; with Cryptococcus neoformans, -3.8%.

Consider `C=CCC(CC)C(=O)NC(=O)N1CCCc2ccccc21` (stereo unspecified), for which the Inhibition in the experiment on Staphylococcus aureus was -2.1%; with Acinetobacter baumannii it was 11.89%; with Escherichia coli, -1.31%; with Klebsiella pneumoniae, 11.1%; in the experiment on Candida albicans, 4.92%; with Cryptococcus neoformans it was -1.85%.

On to `CC(=O)c1cc2c(cc1C)CCCC2(C)C`, for which the Inhibition is 18.6% with Staphylococcus aureus; -15.87% in the experiment with Acinetobacter baumannii; 11.58% in the experiment with Escherichia coli; 0.53% in the experiment on Klebsiella pneumoniae; -0.44% in the experiment with Candida albicans; -7.49% with Cryptococcus neoformans.

For the compound `c1ccc(-n2c3ccccc3c3ccccc32)cc1`, the Inhibition in the experiment on Staphylococcus aureus was 0.65%; in the experiment with Acinetobacter baumannii, -3.58%; in the experiment with Escherichia coli, 6.48%; in the experiment with Klebsiella pneumoniae, 0.88%; in the experiment on Candida albicans, 5.95%; in the experiment on Cryptococcus neoformans, 11.23%.

`C1CCCC(NC2=NCCO2)CCC1`: the Inhibition in the experiment with Staphylococcus aureus was -8.35%; with Acinetobacter baumannii it was -11.54%; in the experiment on Escherichia coli, -9.72%; with Klebsiella pneumoniae it was 4.38%; with Candida albicans it was -2.21%; in the experiment with Cryptococcus neoformans, -3.14%.

For the compound `[O-]/[N+](=C\c1ccccc1)CC1(O)CCCCC1`, the Inhibition was found to be 12.91% with Staphylococcus aureus; 10.28% with Acinetobacter baumannii; 21.78% with Escherichia coli; 2.39% in the experiment with Klebsiella pneumoniae; 5.54% in the experiment with Candida albicans; 9.39% in the experiment on Cryptococcus neoformans.

For `CC(=O)n1cc(C2CC(=O)OC3=C2CC(=O)C(C)(C)C3)c2ccccc21` (stereo unspecified), the Inhibition with Staphylococcus aureus is 13.95%; in the experiment on Acinetobacter baumannii, 4.13%; in the experiment with Escherichia coli, 1.01%; with Klebsiella pneumoniae it was 11.94%; with Candida albicans, 2.8%; with Cryptococcus neoformans it was -0.61%.

As to `c1ccc(-c2cn3ccccc3n2)cc1`, the Inhibition in the experiment on Staphylococcus aureus is 26.82%; in the experiment on Acinetobacter baumannii, -4.96%; in the experiment on Escherichia coli, 13.79%; in the experiment on Klebsiella pneumoniae, 17.46%; in the experiment on Candida albicans, -0.09%; with Cryptococcus neoformans, -2.58%.

For orientation: Inhibition means the change of the read-out against control, counted positive when it falls.
